Test results as given in PubChem BioAssay.
Active and inactive are the calls of the source. The rule behind the calls is not given here.

What follows are compounds tested against Pantothenate synthetase (Mycobacterium tuberculosis (strain ATCC 25618 / H37Rv)) (UniProt P9WIL5) (assay: Recombinant Mtb pantothenate synthetase (PanC) inhibitors, coupled enzyme, confirmatory (AID 375;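 note: 0% = full reaction with vehicle and 100% = no enzyme background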)). Conditions: coupled enzyme assay; at 10 µM, active compounds read high.
Sequence of Pantothenate synthetase (Mycobacterium tuberculosis (strain ATCC 25618 / H37Rv)) (P9WIL5 whole entry, looked up): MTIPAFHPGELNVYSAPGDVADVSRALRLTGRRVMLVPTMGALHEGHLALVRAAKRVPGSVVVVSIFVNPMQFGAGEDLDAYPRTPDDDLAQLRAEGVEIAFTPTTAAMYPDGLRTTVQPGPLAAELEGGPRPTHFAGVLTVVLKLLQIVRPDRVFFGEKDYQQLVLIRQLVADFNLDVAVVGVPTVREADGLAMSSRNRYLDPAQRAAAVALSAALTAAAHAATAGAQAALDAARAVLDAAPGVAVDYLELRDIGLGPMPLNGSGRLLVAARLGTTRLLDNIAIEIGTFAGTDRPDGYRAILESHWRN

Compound	inhibition
CCOc1ccc(N(CC(=O)NC2CCCCC2)S(=O)(=O)c2c(C)noc2C)cc1	0% (inactive)
Cc1c(Br)c(C(F)(F)F)nn1CC(=O)NCCN1CCOCC1	0% (inactive)
CCCn1c(=O)c2ccccc2n2c(SCCOc3ccccc3F)nnc12	0% (inactive)
CCN(C(=O)c1ccnc(C(C)(C)C)c1)c1ccccc1	0% (inactive)
CCCNc1nc(N2CCOCC2)nc(N2CCOCC2)n1	0% (inactive)
CC[N+](C)(C)Cc1ccccc1Br	0% (inactive)
CC(=O)Nc1ccc(S(=O)(=O)N(C2=NCC(C)S2)c2ccccc2)cc1 (stereo not given)	0% (inactive)
COc1cc(C2C(C(=O)c3ccc(C)o3)=C(O)C(=O)N2c2cc(C)on2)cc(Br)c1O (stereo not given)	0% (inactive)
CC1Cc2ccccc2N1Cc1cc(=O)n2ccsc2n1 (stereo not given)	0% (inactive)
Cc1cc(C)c2c(n1)sc1c(N3CCOCC3)ncnc12	5% (inactive)
CC1=C(C(=O)N2CCCCC2)C(c2cccs2)C2=C(CCCC2=O)N1 (stereo not given)	0% (inactive)
CC(C)C1N=C2c3ccccc3N=C(SCC(=O)NCCc3ccc(S(N)(=O)=O)cc3)N2C1=O (stereo not given)	0% (inactive)
Cc1nc(NC(=O)C2CC3CCCC(C2)C3=O)sc1C (stereo not given)	0% (inactive)
C=CCOC(=O)COc1ccc2c(C)c(C)c(=O)oc2c1C	0% (inactive)
CCOC(=O)Cn1c(CN(C)Cc2ccccc2)nc2c1c(=O)n(C)c(=O)n2C	5% (inactive)
Cc1ccc(N2CC(C(=O)N3CCN(C(=O)c4ccco4)CC3)CC2=O)cc1 (stereo not given)	0% (inactive)
COC(=O)c1[nH]c2ccccc2c1NS(=O)(=O)c1ccc(OC)cc1OC	3% (inactive)
Cc1ccc(Nc2cc(C)nc3ncnn23)c(Cl)c1	0% (inactive)
COc1ccc(-c2cc3ccc(OCc4nn[nH]n4)cc3oc2=O)cc1	7% (inactive)
CCc1nccn1S(=O)(=O)c1ccc2ccc(C)cc2c1	3% (inactive)

Compound	inhibition
CC(C(=O)N1c2ccc(F)cc2CCC1C)N1C(=O)c2ccccc2C1=O (stereo not given)	5% (inactive)
CCSc1oc(-c2ccco2)nc1S(=O)(=O)c1ccccc1	0% (inactive)
C=CCOC(=O)CC(NC(=O)c1ccccc1)c1ccccc1 (stereo not given)	0% (inactive)
CCN1CCN(C(c2cccs2)C(C)NC(=O)c2ccccc2)CC1 (stereo not given)	12% (inactive)
CCCOC(=O)/C(C(N)=NCc1ccccc1)=C(\O)OCCC	0% (inactive)
O=C(Nc1ccc(N2CCOCC2)cc1)c1cc2ccccc2o1	0% (inactive)
CCn1cc(C(=O)O)c(=O)c2cc(F)c(N3CCNCC3)nc21	6% (inactive)
COCCSc1nnc(NC(=O)CSCc2ccccc2)s1	0% (inactive)
CC(C)C(c1nnnn1C1CCCC1)N1CCN(C(=O)c2ccco2)CC1 (stereo not given)	3% (inactive)
CN(Cc1ccco1)C(=O)Cn1c(=O)oc2cc(S(=O)(=O)NCc3ccccc3)ccc21	0% (inactive)
O=C(CCS(=O)(=O)c1cc(Br)cc2c1N(C(=O)C1CC1)CC2)NCC1CCCO1 (stereo not given)	0% (inactive)
COC(=O)C1(C#N)C(c2ccccc2)C1(C(=O)OC)C(=O)OC (stereo not given)	0% (inactive)
NC(=O)c1ccccc1NC(=O)CCCN1C(=O)CCC1=O	10% (inactive)
O=C(O)CN1C(=O)C2(OCCCO2)c2ccccc21	0% (inactive)
Cc1cccc(-n2ncc3c(N(CCO)CCO)ncnc32)c1	0% (inactive)
CN=C(Nc1ccc2c(c1)OCO2)SC1CC(=O)N(c2ccccc2)C1=O (stereo not given)	0% (inactive)
O=c1oc2ccccc2c2c1ncn2-c1ccccc1	0% (inactive)
COc1cc(NC(=O)c2cc(OC)c(OC)c(OC)c2)c(OC)cc1NC(=O)CN1CCCCC1	1% (inactive)
COc1ccc(-n2c(Cc3cccn3C)nnc2SCC(=O)Nc2ccc(Cl)cc2)cc1	0% (inactive)
CN(C)S(=O)(=O)c1ccc(S(=O)(=O)Nc2ccc3c(c2)oc2ccccc23)cc1	0% (inactive)
